Test results from PubChem BioAssay (Tox21).
Values without a mark were called inactive. Records with an inconclusive call do not appear. Where a call stands in place of a potency, no number is given. Calls of active or inactive are those of the source. Unless noted, the call rests on the fitted dose curve; in most records, active means well fitted curve in the direction sought with a large enough effect in the repeat runs; inconclusive means weak or mixed curves; inactive means no such curve, though single readings can be large; an effect the other way counts as inactive or inconclusive.

Assays:
[1] = qHTS assay to identify small molecule antagonists of the estrogen related receptor (ERR) signaling pathway from Tox21 library - cell viability counter screen (AID 1224834); further: nearly all actives have a fitted effect of over 30% in size; further: potency means the concentration at half of the fitted maximal effect
In short: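 Multiplexed viability counter screen in ERR cells: 17.5 h compound exposure at 37 C, CellTiter-Fluor added, 30 min at 37 C/5% CO2, fluorescence read.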

[2] = target: Luciferin 4-monooxygenase (Photinus pyralis) (UniProt P08659); assay: qHTS assay to identify small molecule inhibitors of firefly luciferase (AID 1224835); further: nearly all actives have a fitted effect of over 25% in size; further: potency means the concentration at half of the fitted maximal effect
Sequence of Luciferin 4-monooxygenase (Photinus pyralis) (P08659 whole entry, looked up): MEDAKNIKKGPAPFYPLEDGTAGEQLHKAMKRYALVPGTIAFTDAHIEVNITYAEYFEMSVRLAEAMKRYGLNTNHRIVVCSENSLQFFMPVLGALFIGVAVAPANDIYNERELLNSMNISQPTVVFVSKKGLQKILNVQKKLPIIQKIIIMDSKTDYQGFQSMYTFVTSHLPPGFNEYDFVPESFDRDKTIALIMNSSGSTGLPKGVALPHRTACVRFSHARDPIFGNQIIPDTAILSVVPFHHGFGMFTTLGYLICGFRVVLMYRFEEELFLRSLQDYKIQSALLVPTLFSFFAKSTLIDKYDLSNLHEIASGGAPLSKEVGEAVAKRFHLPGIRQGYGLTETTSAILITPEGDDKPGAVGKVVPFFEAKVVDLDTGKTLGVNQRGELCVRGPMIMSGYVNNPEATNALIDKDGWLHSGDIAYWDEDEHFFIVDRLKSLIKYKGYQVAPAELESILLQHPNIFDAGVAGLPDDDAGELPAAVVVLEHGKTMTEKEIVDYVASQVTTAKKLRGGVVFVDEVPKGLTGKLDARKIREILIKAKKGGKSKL
In short: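 Inhibition of purified Photinus luciferase is measured by luminescence. Substrate levels (D-luciferin, ATP) sit at their KM values. Each compound is tested in a concentration series.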

[3] = qHTS assay to identify small molecule agonists of the constitutive androstane receptor (CAR) signaling pathway - cell viability counter screen (AID 1224836); further: nearly all actives have a fitted effect of over 45% in size; further: potency means the concentration at half of the fitted maximal effect
In short: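 Cells were seeded and incubated 4 hrs. Compounds were added across 15 concentrations together with PK11195 at 0.75 uM final. Plates were incubated 23 hrs at 37 C. CellTiter-Fluor was added and fluorescence measured.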

[4] = qHTS assay to identify small molecule antagonists of the constitutive androstane receptor (CAR) signaling pathway - cell viability counter screen (AID 1224837); further: nearly all actives have a fitted effect of over 45% in size; further: potency means the concentration at half of the fitted maximal effect
In short: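 Read-out: CellTiter-Fluor fluorescence after 23 hr at 37 C/5% CO2. Cells: HepG2 double-stable for hCAR and CYP2B6-2.2kb. Compounds tested at 15 concentrations in the presence of CITCO, final concentration 50 nM.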

[5] = target: Nuclear receptor subfamily 1 group I member 3 (Homo sapiens) (UniProt Q14994); assay: qHTS assay to identify small molecule agonists of the constitutive androstane receptor (CAR) signaling pathway (AID 1224839);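 further: HepG2 cells stably carrying human CAR and a CYP2B6 luciferase reporter; nearly all actives have a fitted effect of over 15% in size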
Sequence of Nuclear receptor subfamily 1 group I member 3 (Homo sapiens) (Q14994 whole entry, looked up): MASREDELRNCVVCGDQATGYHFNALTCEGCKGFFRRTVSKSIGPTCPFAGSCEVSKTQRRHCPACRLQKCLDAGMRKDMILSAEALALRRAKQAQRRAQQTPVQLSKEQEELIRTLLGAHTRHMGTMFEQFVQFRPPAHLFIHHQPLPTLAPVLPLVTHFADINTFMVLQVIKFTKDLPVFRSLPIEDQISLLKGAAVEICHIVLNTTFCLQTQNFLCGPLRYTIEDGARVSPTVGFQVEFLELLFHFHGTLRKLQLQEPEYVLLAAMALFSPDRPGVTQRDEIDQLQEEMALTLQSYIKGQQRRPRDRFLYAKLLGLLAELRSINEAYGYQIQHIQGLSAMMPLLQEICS
In short: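 Cells were plated and incubated 4 hrs, then dosed with compounds at 15 concentrations. PK11195 was added to 0.75 uM final. After 24 hrs at 37 C, luciferase luminescence was measured.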

[6] = qHTS assay to identify small molecule antagonists of the estrogen related receptor signaling pathway with the pleiotropic PPARgamma coactivator (PGC) from Tox21 10K library - cell viability counter screen (AID 1224840; active means well fitted cell-killing curve with a large enough effect in the repeat runs, not every such curve was filed as active; further: nearly all actives have a fitted effect of over 40% in size; further: potency means the concentration at half of the fitted maximal effect)
In short: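 Fluorescence read-out of CellTiter-Fluor viability reagent, added after cells had been exposed to compound in DMSO for 17.5 h at 37 C; 30 min development at 37 C/5% CO2. Cells: PGC/ERR line, 2,000/well.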

[7] = qHTS assay to identify small molecule antagonists of the estrogen related receptor signaling pathway with the pleiotropic PPARgamma coactivator (PGC) from Tox21 10K library (AID 1224841; call rule not given here; further: actives are mostly falling curves and most rising ones were filed inactive; nearly all actives have a fitted effect of over 50% in size; further: potency means the concentration at half of the fitted maximal effect)
In short: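 Luminescence read-out (One-Glo luciferase reagent, 30 min at room temperature) from PGC/ERR cells exposed to DMSO-dissolved test compounds for 18 h at 37 C; cells, 2,000 per well, had been preincubated 6 h before compound transfer.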

[8] = qHTS assay to identify small molecule agonists of the estrogen related receptor signaling pathway with the pleiotropic PPARgamma coactivator (PGC) from Tox21 10K library (AID 1224842); further: nearly all actives have a fitted effect of over 15% in size; further: potency means the concentration at half of the fitted maximal effect
In short: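 Luminescence from One-Glo (30 min, room temperature) measured after PGC/ERR cells had 18 h at 37 C with pinned compound (23 nL in DMSO). Cells had been seeded at 2,000 per well and pre-incubated 6 h.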

[9] = qHTS assay to identify small molecule agonists of the hypoxia (HIF-1) signaling pathway - cell viability counter screen (AID 1224844; calls by dose curve; further: nearly all actives have a fitted effect of over 50% in size; further: potency means the concentration at half of the fitted maximal effect)
In short: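 CellTiter-Glo luminescence read-out, 30 min RT, taken in the same wells as the beta-lactamase HRE reporter assay; HRE-bla ME-180 cells, 0.5% dialyzed FBS, 17 hr compound treatment at 37C, 5% CO2.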

[10] = qHTS assay to identify small molecule agonists of H2AX (AID 1224845; active means well fitted activation curve with a large enough effect in the signal ratio in the repeat runs, not every such curve was filed as active; the % refers to the signal ratio)
In short: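 Phospho-H2AX Ser139 measured by HTRF (ex 320 nm; em 665 and 620 nm) after 24 hr antibody incubation. Compounds, 15 concentrations, 0.76% DMSO, were applied to CHO-K1 cells for 3hr at 37C before lysis.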

[11] = qHTS assay to identify small molecule agonists of H2AX - cell viability counter screen (AID 1224847; calls by dose curve; further: top concentration of the series differs between compounds; nearly all actives have a fitted effect of over 30% in size)
In short: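 Cytotoxicity counter screen in wild-type CHO-K1 cells: a 3 hr compound treatment at 37C across 15 concentrations, followed by CellTiter-Glo luminescence to gauge viable cells.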

[12] = qHTS assay to identify small molecule antagonists of the estrogen related receptor (ERR) signaling pathway from Tox21 library (AID 1224848); further: nearly all actives have a fitted effect of over 50% in size; further: potency means the concentration at half of the fitted maximal effect
In short: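 Luciferase luminescence (ONE-Glo, 30 min room temperature) was the read-out. Cells of the NTP-supplied ERR line, 2,000 per well, were given 6 h at 37 C before compound addition in DMSO and 18 h exposure at 37 C.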

[13] = qHTS assay to identify small molecule agonists of the estrogen related receptor (ERR) signaling pathway from Tox21 library (AID 1224849; calls by dose curve; further: nearly all actives have a fitted effect of over 15% in size); details: ERR reporter cell line, ONE-Glo luciferase, 18 h; at 92.4 µM (top of the series) unless noted
In short: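 Luminescence readout (ONE-Glo, 30 min RT) after 18 h compound exposure at 37 C of NTP-supplied ERR reporter cells; cells were plated 6 h before compound addition by pin tool.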

[14] = qHTS RealTime-Glo MT Cell Viability Assay in HepG2 cells - 24 hour (AID 1224867); further: nearly all actives have a fitted effect of over 50% in size
In short: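 Real-time, nonlytic viability: 600 HepG2 cells/well mixed with NanoLuc enzyme plus prosubstrate; 5 h settle, compound (DMSO) added by pintool; luminescence monitored over 40 h at 37 C.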

[15] = qHTS RealTime-Glo MT Cell Viability Assay in HepG2 cells - 40 hour (AID 1224870); further: nearly all actives have a fitted effect of over 50% in size
In short: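 Real-time viability: cells seeded at 600 per well together with NanoLuc and cell-permeant prosubstrate, compounds added after 5 h incubation. Luminescence tracked at 0, 8, 16, 24, 32 and 40 h of exposure.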

[16] = qHTS assay to identify small molecule agonists of the hypoxia (HIF-1) signaling pathway (AID 1224846; active means well fitted activation curve with a large enough effect in the signal ratio in the repeat runs, not every such curve was filed as active; the % refers to the signal ratio)
In short: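 Beta-lactamase FRET read-out (CCF4-AM substrate) from ME-180 cells carrying an HRE-driven bla reporter, after 17 hrs compound exposure at 37C/5% CO2. Cells were seeded at 2,000 per well in 0.5% dialyzed FBS medium and preincubated 5 hrs.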

[17] = qHTS RealTime-Glo MT Cell Viability Assay in HEK293 cells - 32 hour (AID 1224868); further: nearly all actives have a fitted effect of over 50% in size; further: potency means the concentration at half of the fitted maximal effect
In short: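 Cells + reagent dispensed (600 cells/well, HEK293) → 5 h at 37 C/5% CO2 → 23 nL compound in DMSO pinned → 40 h at 37 C → luminescence read at 0, 8, 16, 24, 32, 40 h.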

[18] = A CellTox Green Cytotoxicity Assay to monitor cytotoxicity in HEK293 cells - 0 hour (AID 1224869); further: nearly all actives have a fitted effect of over 50% in size
In short: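 Read-out: fluorescence of a cell-impermeant cyanine dye staining DNA of dead cells, proportional to cytotoxicity. HEK293, 600 cells/well with reagent, compound (23 nL DMSO) added after 5 h; reads at 0, 8, 16, 24, 32, 40 h.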

[19] = target: Thyrotropin receptor (Homo sapiens) (UniProt P16473); assay: qHTS assay to identify small molecule agonists of the thyroid stimulating hormone receptor (TSHR) signaling pathway (AID 1224843; calls by dose curve; further: nearly all actives have a fitted effect of over 45% in size)
Sequence of Thyrotropin receptor (Homo sapiens) (P16473 whole entry, looked up): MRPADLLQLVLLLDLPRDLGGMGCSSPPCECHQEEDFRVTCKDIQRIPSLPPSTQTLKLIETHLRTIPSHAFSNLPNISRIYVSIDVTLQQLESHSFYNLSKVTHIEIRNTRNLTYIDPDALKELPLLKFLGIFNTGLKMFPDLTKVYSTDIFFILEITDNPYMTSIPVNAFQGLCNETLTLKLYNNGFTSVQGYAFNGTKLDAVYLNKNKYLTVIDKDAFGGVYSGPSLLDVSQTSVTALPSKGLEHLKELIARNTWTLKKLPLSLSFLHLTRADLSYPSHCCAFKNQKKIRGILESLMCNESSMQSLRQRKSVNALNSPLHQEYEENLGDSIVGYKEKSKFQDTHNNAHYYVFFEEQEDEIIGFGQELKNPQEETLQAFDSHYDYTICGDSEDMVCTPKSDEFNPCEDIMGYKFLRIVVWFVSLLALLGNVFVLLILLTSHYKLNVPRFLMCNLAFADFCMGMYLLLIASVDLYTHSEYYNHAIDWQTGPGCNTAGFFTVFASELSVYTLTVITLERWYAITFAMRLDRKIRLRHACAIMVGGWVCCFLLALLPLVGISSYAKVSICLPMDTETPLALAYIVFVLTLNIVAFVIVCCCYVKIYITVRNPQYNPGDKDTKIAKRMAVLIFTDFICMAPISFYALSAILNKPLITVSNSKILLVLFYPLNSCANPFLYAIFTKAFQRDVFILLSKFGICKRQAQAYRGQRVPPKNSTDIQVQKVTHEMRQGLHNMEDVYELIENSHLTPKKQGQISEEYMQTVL
In short: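 Agonist activity read as cAMP rise via d2/cryptate HTRF competition, 1 h room-temperature detection, in HEK293 cells expressing TSHR. Fifteen-point titrations, each run in triplicate, with a 30 min room-temperature incubation beforehand.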

[20] = target: Nuclear receptor subfamily 1 group I member 3 (Homo sapiens) (UniProt Q14994); assay: qHTS assay to identify small molecule antagonists of the constitutive androstane receptor (CAR) signaling pathway (AID 1224838);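 further: HepG2 cells stably expressing hCAR with CYP2B6 luciferase reporter stimulated by CITCO; nearly all actives have a fitted effect of over 40% in size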
In short: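 Read-out: ONE-Glo luciferase luminescence after 30 min at room temperature. HepG2-CYP2B6-hCAR double-stable cells, compounds in 15-point titration plus 50 nM CITCO final, 24 h at 37 C/5% CO2.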

| SMILES | Potency [1] | Potency [2] | Potency [3] | Potency [4] | Potency [5] | Potency [6] | Potency [7] | Potency [8] | Potency [9] | Potency [10] | Potency [11] | Potency [12] | activity change, positive = activation [13] | Potency [14] | Potency [15] | outcome [16] | Potency [17] | Potency [18] | Potency [19] | Potency [20] |
| --- | --- | --- | --- | --- | --- | --- | --- | --- | --- | --- | --- | --- | --- | --- | --- | --- | --- | --- | --- | --- |
| CC(=O)OC(C)C[N+](C)(C)C (centres undefined) | inactive | inactive | inactive | inactive | inactive | inactive | inactive | inactive | inactive | inactive | inactive | inactive | 7.44% [at 42.5 µM] | inactive | inactive | – | – | – | – | – |
| CCOC(=O)c1c(N)sc2c1CCN(Cc1ccccc1)C2 | inactive | inactive | inactive | inactive | inactive | inactive | – | – | inactive | inactive | inactive | – | – | – | inactive | inactive | 21.3 µM (active) | inactive | – | – |
| Cc1c(C2(c3cc(Br)c(O)c(Br)c3C)OS(=O)(=O)c3ccccc32)cc(Br)c(O)c1Br | 14.9 µM (active) | 8.67 µM (active) | 14.9 µM (active) | 18.8 µM (active) | inactive | 18.8 µM (active) | 11.8 µM (active) | inactive | 16.9 µM (active) | – | – | 11.8 µM (active) | -68% | inactive | – | inactive | inactive | inactive | – | – |
| CC1C(C)(C)C2=C(C(=O)CCC2)C1(C)C (centres undefined) | inactive | inactive | inactive | inactive | inactive | inactive | inactive | inactive | inactive | inactive | inactive | inactive | -0.756% | inactive | inactive | inactive | – | inactive | – | – |
| CC(=O)OCCC(C)CC(C)(C)C (centres undefined) | inactive | inactive | inactive | inactive | inactive | inactive | inactive | inactive | inactive | – | inactive | inactive | 4.15% | inactive | inactive | inactive | – | inactive | inactive | – |
| CC(C)OC(=O)c1ccccc1C(=O)OC(C)C | inactive | inactive | inactive | inactive | – | inactive | – | – | inactive | inactive | inactive | – | – | – | inactive | inactive | inactive | inactive | inactive | inactive |
| Cc1ccc2c(c1)CCCN2 | inactive | inactive | inactive | inactive | – | inactive | – | – | inactive | inactive | inactive | – | – | – | inactive | inactive | inactive | – | inactive | inactive |
| O=c1[nH][nH]c(=O)c2cc([N+](=O)[O-])ccc12 | inactive | inactive | inactive | inactive | inactive | inactive | – | – | inactive | inactive | inactive | – | – | – | inactive | inactive | inactive | inactive | – | – |
| Cc1ccc(N(CCO)CCO)cc1 | inactive | inactive | inactive | inactive | inactive | inactive | – | – | inactive | inactive | inactive | – | – | inactive | inactive | inactive | inactive | inactive | – | – |
| COc1cc(S(=O)(=O)Nc2ccccc2)c(OC)cc1N | inactive | inactive | inactive | inactive | – | inactive | – | – | – | – | inactive | – | – | – | inactive | inactive | inactive | inactive | inactive | inactive |
| C[C@@H]1[C@H](O)[C@@H](C)/C=C/C=C\C=C\C=C\C=C\C=C\C=C\[C@H](O[C@@H]2O[C@H](C)[C@@H](O)[C@H](N)[C@@H]2O)C[C@@H]2O[C@](O)(C[C@@H](O)C[C@@H](O)[C@H](O)CC[C@@H](O)C[C@@H](O)CC(=O)O[C@H]1C)C[C@H](O)[C@H]2C(=O)O (stereo in doubt) | 61.1 µM (active) | inactive | inactive | inactive | – | inactive | – | – | – | – | inactive | – | – | inactive | inactive | – | inactive | – | – | inactive |
| Cc1ccc(Cl)cc1N | inactive | inactive | inactive | inactive | inactive | inactive | – | – | inactive | inactive | – | – | – | – | inactive | inactive | inactive | inactive | – | inactive |
| O=NN(CCCl)C(=O)NCCCl | inactive | inactive | inactive | inactive | – | inactive | inactive | inactive | inactive | inactive | inactive | inactive | 2.54% [at 42.5 µM] | inactive | inactive | – | inactive | inactive | – | inactive |
| CNC1CCCN(c2c(F)cc3c(=O)c(C(=O)O)cn(C4CC4)c3c2OC)C1 (centres undefined) | inactive | inactive | inactive | inactive | inactive | inactive | – | – | inactive | inactive | inactive | – | – | inactive | inactive | inactive | inactive | inactive | inactive | – |
| O=C(NS(=O)(=O)/C=C/c1ccccc1)c1ccc(F)cc1Cl | inactive | inactive | inactive | inactive | inactive | inactive | inactive | 13.7 µM (active) | – | inactive | inactive | inactive | – | inactive | inactive | inactive | – | inactive | inactive | – |
